According to PubChem BioAssay:
Calls of active or inactive are those of the source.

How the values were obtained:
[1] = small molecules captured by biotinylated probe aFSTL3 – biochemical, small-molecule microarray, fluorescence 635/667, stem cell growth factor project, primary screen (AID 1064); settings: higher = more signal;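 further: measures binding of the biotinylated anti-FSTL3 antibody to printed compounds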
[2] = binders from COS7 lysate, DM2A8 probe, primary screen, torsin A project, cell lysate, small-molecule microarray, fluorescence 635/667 (AID 1065); settings: higher = more signal, COS7 lysate expressing mutant human TOR1A
[3] = small molecules captured by biotinylated probe aFGF2 – biochemical, small-molecule microarray, fluorescence 635/667, stem cell growth factor project, primary screen (AID 1067); settings: higher = more signal;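 further: measures binding of biotinylated aFGF2 protein to printed compounds on slides; z-score merges feature fluorescence and signal-to-noise across triplicate slides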
[4] = small molecules captured by biotinylated probe aFGF10 – biochemical, small-molecule microarray, fluorescence 635/667, stem cell growth factor project, primary screen (AID 1071); settings: higher = more signal;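 further: score merges 667 nm spot intensity and signal to noise from triplicate slides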
[5] = biological target: Neurogenic locus notch homolog protein 2 (Homo sapiens) (UniProt Q04721); assay: small molecules binding Notch2 protein – biochemical, small-molecule microarray, 635 nm fluorescence, stem cell growth factors, primary screen (AID 1073); settings: higher = more signal
Neurogenic locus notch homolog protein 2 (Homo sapiens), sequence (Q04721 whole entry, looked up, canonical isoform): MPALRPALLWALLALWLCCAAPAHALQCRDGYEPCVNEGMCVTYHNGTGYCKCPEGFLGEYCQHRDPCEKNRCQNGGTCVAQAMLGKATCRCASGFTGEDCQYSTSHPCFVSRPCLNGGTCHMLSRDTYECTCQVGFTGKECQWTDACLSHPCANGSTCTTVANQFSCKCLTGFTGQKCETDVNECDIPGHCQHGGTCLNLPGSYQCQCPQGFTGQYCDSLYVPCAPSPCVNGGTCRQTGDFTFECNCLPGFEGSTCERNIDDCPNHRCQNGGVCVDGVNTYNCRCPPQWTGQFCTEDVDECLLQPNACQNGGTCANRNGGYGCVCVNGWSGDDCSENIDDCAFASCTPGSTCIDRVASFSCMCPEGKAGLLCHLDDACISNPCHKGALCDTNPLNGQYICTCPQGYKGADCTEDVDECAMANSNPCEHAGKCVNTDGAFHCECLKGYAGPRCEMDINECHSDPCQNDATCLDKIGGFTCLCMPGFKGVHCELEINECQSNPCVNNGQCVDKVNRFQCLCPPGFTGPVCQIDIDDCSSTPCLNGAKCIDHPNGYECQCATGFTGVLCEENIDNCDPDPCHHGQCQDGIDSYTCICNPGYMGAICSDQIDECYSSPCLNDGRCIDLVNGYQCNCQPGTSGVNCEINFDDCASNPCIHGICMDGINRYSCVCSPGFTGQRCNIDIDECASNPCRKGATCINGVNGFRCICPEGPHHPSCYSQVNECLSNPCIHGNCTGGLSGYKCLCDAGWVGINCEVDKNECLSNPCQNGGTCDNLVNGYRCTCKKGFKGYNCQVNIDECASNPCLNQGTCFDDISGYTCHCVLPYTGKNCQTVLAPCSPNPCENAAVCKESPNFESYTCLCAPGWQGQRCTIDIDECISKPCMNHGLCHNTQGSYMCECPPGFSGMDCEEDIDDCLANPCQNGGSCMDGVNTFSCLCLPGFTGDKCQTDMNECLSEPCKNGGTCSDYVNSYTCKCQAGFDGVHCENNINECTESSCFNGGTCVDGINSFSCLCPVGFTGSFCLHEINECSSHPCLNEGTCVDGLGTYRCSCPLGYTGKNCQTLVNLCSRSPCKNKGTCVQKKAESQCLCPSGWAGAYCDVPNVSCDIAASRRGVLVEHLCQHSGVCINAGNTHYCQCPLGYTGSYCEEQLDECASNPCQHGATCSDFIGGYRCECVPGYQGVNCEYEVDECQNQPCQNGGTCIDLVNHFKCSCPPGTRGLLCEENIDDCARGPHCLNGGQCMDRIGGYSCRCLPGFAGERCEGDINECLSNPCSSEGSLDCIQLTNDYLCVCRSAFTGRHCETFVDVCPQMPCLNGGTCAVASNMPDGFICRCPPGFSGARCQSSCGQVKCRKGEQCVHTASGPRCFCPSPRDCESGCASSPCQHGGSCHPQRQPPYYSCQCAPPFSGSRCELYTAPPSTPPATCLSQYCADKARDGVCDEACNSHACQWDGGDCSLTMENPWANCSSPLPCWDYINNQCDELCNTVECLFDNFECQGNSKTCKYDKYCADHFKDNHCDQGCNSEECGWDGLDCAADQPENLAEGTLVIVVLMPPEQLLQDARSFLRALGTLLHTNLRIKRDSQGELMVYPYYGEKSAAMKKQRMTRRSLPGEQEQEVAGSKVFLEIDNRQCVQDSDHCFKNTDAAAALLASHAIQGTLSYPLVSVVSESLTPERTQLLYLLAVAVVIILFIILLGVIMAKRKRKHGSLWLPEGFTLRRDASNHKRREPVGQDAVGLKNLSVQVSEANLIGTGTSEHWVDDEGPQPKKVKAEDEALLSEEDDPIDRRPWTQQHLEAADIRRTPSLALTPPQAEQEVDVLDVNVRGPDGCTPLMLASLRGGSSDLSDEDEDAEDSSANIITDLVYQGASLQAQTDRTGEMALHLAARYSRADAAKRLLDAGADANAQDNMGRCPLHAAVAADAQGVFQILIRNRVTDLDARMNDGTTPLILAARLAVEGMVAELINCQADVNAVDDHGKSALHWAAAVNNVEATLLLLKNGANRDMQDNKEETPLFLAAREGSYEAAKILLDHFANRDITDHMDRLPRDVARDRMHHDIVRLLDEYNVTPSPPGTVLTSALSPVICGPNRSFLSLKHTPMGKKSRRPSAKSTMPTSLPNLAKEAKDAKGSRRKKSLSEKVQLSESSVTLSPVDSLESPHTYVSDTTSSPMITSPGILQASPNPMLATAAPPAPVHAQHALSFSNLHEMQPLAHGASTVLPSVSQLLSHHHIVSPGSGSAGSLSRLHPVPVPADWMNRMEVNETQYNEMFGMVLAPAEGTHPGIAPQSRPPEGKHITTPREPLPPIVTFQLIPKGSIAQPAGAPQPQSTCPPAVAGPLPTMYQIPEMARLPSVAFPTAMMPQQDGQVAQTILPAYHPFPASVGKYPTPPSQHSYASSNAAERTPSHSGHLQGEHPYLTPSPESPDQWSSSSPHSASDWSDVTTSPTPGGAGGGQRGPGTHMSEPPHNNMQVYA

[6] = biological target: Pro-neuregulin-1, membrane-bound isoform (Homo sapiens) (UniProt Q02297); assay: small molecules binding neuregulin-1 protein – biochemical, small-molecule microarray, fluorescence 635/667, psychiatric disease protein project, primary screen (AID 1075); settings: NRG1 binding, 635 nm fluorescence, higher = more signal;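 further: score combines 667 nm spot fluorescence with signal to noise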
Pro-neuregulin-1, membrane-bound isoform (Homo sapiens), sequence (Q02297 whole entry, looked up, the tested form may be a part, canonical isoform): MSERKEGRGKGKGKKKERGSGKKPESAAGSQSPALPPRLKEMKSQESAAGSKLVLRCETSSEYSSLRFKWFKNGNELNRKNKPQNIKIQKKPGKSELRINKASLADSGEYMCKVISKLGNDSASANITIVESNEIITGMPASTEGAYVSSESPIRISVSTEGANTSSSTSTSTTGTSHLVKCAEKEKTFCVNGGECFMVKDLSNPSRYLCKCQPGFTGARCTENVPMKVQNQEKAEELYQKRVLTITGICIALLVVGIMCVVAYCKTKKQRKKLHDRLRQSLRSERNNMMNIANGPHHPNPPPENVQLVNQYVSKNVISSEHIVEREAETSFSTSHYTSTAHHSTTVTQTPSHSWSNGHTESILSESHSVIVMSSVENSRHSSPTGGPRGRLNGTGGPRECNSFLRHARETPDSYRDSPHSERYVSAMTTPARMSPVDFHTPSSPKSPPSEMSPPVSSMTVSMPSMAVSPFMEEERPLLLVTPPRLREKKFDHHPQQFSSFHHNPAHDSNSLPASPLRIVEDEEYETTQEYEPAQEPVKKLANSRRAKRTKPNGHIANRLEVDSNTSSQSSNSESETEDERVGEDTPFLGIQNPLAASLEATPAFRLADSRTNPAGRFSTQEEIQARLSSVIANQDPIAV

[7] = tested on: Neuregulin-1 EGF-like domain; assay: small molecules binding NRG1 EGF domain – biochemical, small-molecule microarray, 635 nm fluorescence, primary screen (AID 1081); settings: higher = more signal;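 further: binding of the protein to compounds printed on small-molecule microarray slides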
[8] = FRG1 expression reporter modulators in myotubes – cell-based, C2C12 myotubes, firefly/Renilla luciferase, luminescence, FRG1 inhibition for FSHD, primary screen (AID 1084); settings: FRG1 promoter luciferase, higher = more signal, called active from +8 up or from −8 down
[9] = small molecules captured by biotinylated probe aFST – biochemical, small-molecule microarray, fluorescence 635/667, stem cell growth factor project, primary screen (AID 1086); settings: higher = more signal;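 further: score merges 667 nm fluorescence with signal-to-noise of each printed compound spot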
[10] = binders of probe aHhip on microarray, primary screen, stem cell growth factor project, biochemical, small-molecule microarray, fluorescence 635/667 (AID 1087); settings: higher = more signal;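 further: score merges spot fluorescence at 667nm with spot signal to noise ratio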

Row | Compound | composite z-score [1] | composite z-score [2] | composite z-score [3] | composite z-score [4] | composite z-score [5] | composite z-score [6] | composite z-score [7] | z-score [8] | composite z-score [9] | composite z-score [10]
1 | COCCCNC(=O)[C@@]1(Cc2ccccc2I)c2ccccc2C(=O)N(C2CCCCC2)[C@H]1c1ccc(CO)cc1 | -0.101 | 0.346 | -0.0064 | 0.527 | 0.452 | 0.857 | 1.35 | -4.02 (inactive) | -0.729 | -0.0994
2 | COc1ccc(C(O)C2C=CC3C(=O)N(c4ccccc4)C(=O)C3N2Nc2ccccc2F)c2ccccc12 (stereo not given) | 1.24 | 1.08 | 0.433 | 1.14 | 1.72 | 1.79 | 1.23 | 1.25 (inactive) | 1.89 | -0.233
3 | CC(C)C[C@@H]1NC(=O)[C@H]2C[C@@H](C(=O)O)[C@@H](c3cccc(OCCO)c3)N2C1=O | 0.885 | 1.76 | -0.083 | -0.0367 | -0.26 | 1.61 | 1.48 | 7.43 (inactive) | 0.108 | 0.129
4 | COC(=O)[C@@]1(Cc2ccccc2)[C@H]2c3cc(C(=O)N(C)C)n(Cc4ccc(Cl)c(C(F)(F)F)c4)c3C[C@H]2CN1C(=O)c1ccccc1 | 0.0539 | 0.277 | 0.372 | 1.09 | 1.61 | 1.35 | 1.18 | -3.33 (inactive) | 1.51 | 0.26
5 | COC(=O)[C@@]1(Cc2ccc(F)cc2)[C@H]2c3cc(C(=O)N4CCCC4)n(Cc4ccc(C(F)(F)F)nc4)c3C[C@H]2CN1C(=O)c1ccccc1 | 0.581 | -0.0219 | 0.16 | 0.0812 | 1.74 | 2.1 | 0.92 | 2 (inactive) | 2.25 | -0.0799
6 | Cc1ccc(S[C@]2(C(=O)NCC(C)C)CC(=O)N(C(C)C)[C@@H]2c2ccc(CO)cc2I)cc1 | 1.12 | 1.39 | 0.0519 | -0.41 | -0.365 | 1.18 | -0.569 | -0.999 (inactive) | 0.161 | 0.0327
7 | [N-]=[N+]=NCc1ccccc1[C@H]1OC(c2ccc(OCCCO)cc2)=N[C@@]1(CCS(=O)(=O)c1ccccc1)C(=O)NCCN1CCOCC1 | -0.0144 | -0.523 | 0.126 | 1.04 | 1.67 | 1.57 | 1.27 | 3.26 (inactive) | 1.16 | -0.0095
8 | COCCOC(=O)N1C(=O)[C@@]2(c3cc(C#CC4=CCCCC4)ccc31)[C@H](c1ccc(O)cc1)N1[C@H](c3ccccc3)[C@H](c3ccccc3)OC(=O)[C@H]1[C@@H]2C(=O)N1CCc2cc(OC)c(OC)cc2C1 | -0.253 | -0.252 | -0.0824 | 0.142 | 0.454 | 0.554 | 1.11 | 0.237 (inactive) | 0.0477 | -0.0296
9 | CCCC=C(CCC)[C@@H](NC(=O)c1ccc(C(=O)OC)cc1)c1ccc(C(=O)OC)cc1 | 0.0362 | -0.312 | 0.355 | -0.327 | 0.423 | 0.203 | -0.166 | 1.24 (inactive) | 0.484 | 2.54
10 | CCCCN1CC=CC23O[C@@H]4C=CCCOC(=O)C4[C@H]2C(=O)N(CCO)[C@@H]3C1=O (stereo not given in full) | 0.18 | -0.881 | -0.276 | 1.02 | -1.29 | -0.944 | -0.397 | -0.183 (inactive) | -1.01 | 0.176
11 | COCCCNC(=O)[C@@]1(Cc2ccccc2I)c2ccccc2C(=O)N(Cc2ccccc2C(F)(F)F)[C@H]1c1ccc(CO)cc1 | 0.088 | 0.395 | -0.0232 | -0.283 | -1.01 | 0.988 | 1.05 | -1.78 (inactive) | 0.341 | 0.0826
